# Values without a mark were called inactive. Records with an inconclusive call do not appear. Entries that show only a call come without a potency. Calls of active or inactive are those of the source. Calls come from the whole dose curve; as a rule, active = well fitted curve in the direction sought with a large enough effect; inconclusive = small, poorly fitted or top-dose-only effect, or another doubt; inactive = no such curve, though single readings can be large; an effect the other way counts as inactive or inconclusive.
# Legend:
# [1] = G06 Cancer Cell Toxicity qHTS against the NCATS CANVASS Library (AID 1347368); note: series mostly up to about 46 µM; nearly all actives have a fitted effect of over 60% in size
# Summary of the method: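 G06 dog glioma cells seeded at 500 cells/well were exposed to compounds (11-point qHTS series) for 72 hr at 37C, 5% CO2; viability read as ATP content by CellTiterGlo luminescence.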
# [2] = MCF7 Cancer Cell Toxicity qHTS against the NCATS CANVASS Library (AID 1347369); note: series mostly up to about 46 µM
# Summary of the method: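 MCF7, 500 cells/well; cpds 11-pt qHTS; 72 hr, 37C/5% CO2; CellTiterGlo ATP luminescence.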
# [3] = qHTS for ATAD5 Antagonist screened against the NCATS CANVASS Library (AID 1347370);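 note: HEK293T cells carrying an ATAD5 luciferase reporter co-treated with 10 µM 5-fluorouridine; series mostly up to about 46 µM; nearly all actives have a fitted effect of over 65% in size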
# Summary of the method: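 HEK293T cells with a stably integrated ATAD5-controlled luciferase reporter were exposed to compounds (11-pt) alongside 10 uM 5-fluorouridine as ATAD5 stabilizer for 16hr at 37C. Viability was read by CellTiter-Fluor fluorescence, then ATAD5 by luminescence.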
# [4] = J3T Cancer Cell Toxicity qHTS against the NCATS CANVASS Library (AID 1347371);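 note: J3T is a canine glioma cancer cell line seeded at 500 cells per well; series mostly up to about 46 µM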
# Summary of the method: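 J3T dog glioma cells (500 cells/well) were exposed to compounds in an 11-point series for 72 hr at 37C, 5% CO2. Cytotoxicity was read as ATP content by CellTiterGlo luminescence.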
# [5] = target: Nuclear receptor subfamily 1 group I member 3 (Homo sapiens) (UniProt Q14994); test: qHTS for Constitutive Androstane Receptor (CAR) Agonist screened against the NCATS CANVASS Library (AID 1347373);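 note: every well also contained 1.5 µM PK11195 alongside the test compound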
# Summary of the method: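 HepG2 cells stably expressing hCAR and a CYP2B6-2.2kb luciferase reporter were treated for 24hr at 37C with compounds (11-point qHTS) in the presence of 1.5uM PK11195. Reporter activation was read by ONE-Glo luminescence.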
# [6] = qHTS for Hypoxia signaling pathway (HIF-1) antagonists against the NCATS CANVASS Library (AID 1347374);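 note: HRE-bla ME-180 cells stimulated with cobalt chloride to stabilize HIF-1alpha; series mostly up to about 38 µM; nearly all actives have a fitted effect of over 60% in size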
# Summary of the method: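 HRE-bla ME-180 cells (2,000/well, 0.5% dialyzed FBS) were pre-incubated 5 h, then given an 11-point compound series plus CoCl2 (60 uM solution as added) for 17 h at 37C. CCF4 β-lactamase read (ex 405, em 460/530 nm) after 2 h at RT.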
# [7] = qHTS for Hypoxia signaling pathway (HIF-1) agonists against the NCATS CANVASS Library (AID 1347375)
# Summary of the method: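 HRE-bla ME-180 cells (beta-lactamase reporter under hypoxia responsive element) in 0.5% dialyzed FBS medium, 5 h at 37C, then compound 17 h, 11-point qHTS series. CCF4-AM FRET substrate 2 h RT; 460/530 nm emission read.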
# [8] = 10-beta competent E. coli microbial cell viability qHTS against the NCATS CANVASS Library (AID 1347376); note: series mostly up to about 46 µM
# Summary of the method: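 10-beta competent E. coli (0.9 OD culture diluted to 0.2 OD) exposed to compounds in an 11-point qHTS series, incubated overnight at 37C, 5% CO2. Viability read as ATP by BacTiter-Glo luminescence after 20 min at room temperature.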
# [9] = DH5-alpha competent E. coli microbial cell viability qHTS against the NCATS CANVASS Library (AID 1347377); settings: outcome: dose series up to 46.1 µM unless noted
# Summary of the method: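 DH5-alpha E. coli suspension (0.9 OD culture diluted to 0.2 OD) exposed to compounds in an 11-point series, overnight at 37C, 5% CO2. Viability read as ATP by BacTiter-Glo luminescence after 20 min at room temperature.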
# [10] = qHTS for Inflammasome Signaling Inhibitors: IL-1-beta AlphaLISA screen against the NCATS CANVASS Library (AID 1347379);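 note: human THP-1 cells primed with LPS then triggered with ATP; secreted IL-1B measured as AlphaLISA emission at 615 nm; lower signal means less IL-1B release which is the wanted effect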
# Summary of the method: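 Human THP-1 cells were pretreated 1 hr at 37 °C with compounds (up to 57.5 uM final), then stimulated with LPS (250 ng/mL final) and ATP (1.25 mM final). Secreted IL-1B was read by AlphaLISA after 16 hr.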
# [11] = qHTS for Antimalaria activity screened against the NCATS CANVASS Library (AID 1347380); note: potency is the fitted concentration of half-maximal effect; nearly all actives have a fitted effect of over 40% in size
# Summary of the method: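 P. falciparum Dd2-infected RBCs (2.5% hematocrit final, 0.3% parasitemia) in Albumax II RPMI were exposed to compounds in an 11-point qHTS series for 72 h at 37C under 5% O2/5% CO2, then lysed with SYBR Green.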
# [12] = Inflammasome Signaling qHTS Counterscreen: IL-1-beta AlphaLISA counterscreen against the NCATS CANVASS Library (AID 1347381);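 note: cell-free check with purified IL-1β in medium and no THP-1 cells; series mostly up to about 57 µM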
# Summary of the method: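 To flag interference with the AlphaLISA read-out, a known amount of purified IL-1-beta (4 pg) replaced cell supernatant. Detection used anti-IL-1-beta acceptor beads, biotinylated antibody and streptavidin donor beads at room temperature.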
# [13] = Cytotoxicity qHTS for assessment of Hepg2 cells membrane integrity screened against the NCATS CANVASS Library (AID 1347387)
# Summary of the method: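 HepG2 cells (2000/well) attached overnight at 37C, then received compounds in an 11-point series at 0.59 nM - 46 uM final for 5 hr. LDH release was detected fluorometrically (ex 560/em 590 nm) with CytoTox-ONE reagent after 10 min at room temperature.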
# [14] = qHTS for Activators of p53 Stress Response Pathway screened against the NCATS CANVASS Library (AID 1347388)
# Summary of the method: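 Beta-lactamase reporter driven by p53 response elements in HCT-116 cells, read as the 460 nm/530 nm emission ratio after CCF4 loading, following 16 h of exposure to an 11-point series. Cell viability was measured in the same wells by CellTiter-Glo luminescence.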
# [15] = qHTS assay for small molecule disruptors of mitochondrial membrane potential screened against the NCATS CANVASS Library (AID 1347389); note: series mostly up to about 46 µM; nearly all actives have a fitted effect of over 60% in size
# Summary of the method: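 HepG2 cells (2,000/well) were plated overnight at 37C, exposed to compound for 1 hr at 37C/5% CO2, then loaded with Mito-MPS dye for 30 min. Depolarization was read as a drop in red (590 nm) to green (535 nm) fluorescence ratio.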
# [16] = Secretion counterscreen for inhibitors of the SERCaMP assay screened against the NCATS CANVASS Library (AID 1347390);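 note: light from luciferase secreted into medium read as a measure of general secretion; series mostly up to about 77 µM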
# Summary of the method: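 SH-SY5Y cells expressing constitutively secreted GLuc, 1000 cells/well, attached 4 h at 37C, then exposed to compounds (0.001 - 77 uM, 11-pnt series) for 20 h. Coelenterazine added; luminescence read to flag secretory-pathway interferers.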
# [17] = qHTS for activators of Nrf2/ARE signaling pathway screened against the NCATS CANVASS Library (AID 1347391); note: nearly all actives have a fitted effect of over 60% in size
# Summary of the method: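 ARE-bla HepG2 beta-lactamase reporter cells, 2000 cells/well, were preincubated 5 h, then exposed to compounds (11-point series) for 16 h at 37C. CCF4 fluorescence (ex 405, em 460/530 nm) after 2 h at room temperature.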
# [18] = qHTS for activators of dead-cell proteases activity screened against the NCATS CANVASS Library (AID 1347392);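 note: luminescence from protease leaking out of membrane-damaged cells cleaving impermeant substrate; rising signal means more cytotoxicity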
# Summary of the method: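 Compounds are pin-transferred onto attached HepG2 cells, giving 11 final concentrations. After 5 h at 37C, AAF-aminoluciferin reagent is added and luminescence is recorded at room temperature.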
# [19] = qHTS for inhibitors of ER calcium dysfunction: SERCaMP assay screened against the NCATS CANVASS Library (AID 1347393);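 note: series mostly up to about 77 µM; lower secreted reporter signal means inhibitor of ER calcium depletion; nearly all actives have a fitted effect of over 40% in size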
# Summary of the method: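 Thapsigargin-induced ER calcium depletion drives GLuc-SERCaMP secretion from SH-SY5Y cells; compounds given 16 h beforehand were scored by lowered coelenterazine luminescence after 4 h challenge.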
# [20] = Vero-766 cells viability qHTS against the NCATS CANVASS Library: Counterscreen for Zika virus inhibition assay (AID 1347394)
# Summary of the method: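 Uninfected Vero 766 (African green monkey) cells, 1000/well, attached overnight, then exposed 72 h at 37C to compounds (11-point qHTS). Viability read by CellTiter-Glo luminescence; media-only wells served as 100% inhibition.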
# [21] = qHTS for inhibitors of Wild type Zika virus screened against the NCATS CANVASS Library (AID 1347396);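 note: ATP luminescence of surviving cells so rescue from viral cell killing; series mostly up to about 46 µM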
# Summary of the method: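 Using ATP-based luminescence (CellTiter Glo), this screen scores rescue of Vero 766 cells from wild-type Zika killing at 72 h post-infection. Compounds are tested in a concentration series.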
# [22] = Viability qHTS for inhibitors of the SERCaMP assay screened against the NCATS CANVASS Library (AID 1347400); note: series mostly up to about 92 µM; nearly all actives have a fitted effect of over 70% in size
# Summary of the method: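 SH-SY5Y-GLuc SERCaMP MJH297-derived cells (1000 cells/well) were pre-incubated 4 h at 37C, then exposed to compounds for 48 h. Viability was read as CellTiter-Glo luminescence; bortezomib served as positive control.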
# [23] = Redox Reaction Profiling qHTS: Assay Interference Panel against the NCATS CANVASS Library (AID 1347401)
# Summary of the method: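 Cell-free redox surrogate: 5 uM resazurin + 200 uM DTT, 50 mM HEPES pH 7.3/50 mM NaCl; cpds pinned, 11-pt qHTS; Ex525/Em598 read t0 and t=15 min, dark.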
# Nuclear receptor subfamily 1 group I member 3 (Homo sapiens), sequence (Q14994 whole entry, looked up): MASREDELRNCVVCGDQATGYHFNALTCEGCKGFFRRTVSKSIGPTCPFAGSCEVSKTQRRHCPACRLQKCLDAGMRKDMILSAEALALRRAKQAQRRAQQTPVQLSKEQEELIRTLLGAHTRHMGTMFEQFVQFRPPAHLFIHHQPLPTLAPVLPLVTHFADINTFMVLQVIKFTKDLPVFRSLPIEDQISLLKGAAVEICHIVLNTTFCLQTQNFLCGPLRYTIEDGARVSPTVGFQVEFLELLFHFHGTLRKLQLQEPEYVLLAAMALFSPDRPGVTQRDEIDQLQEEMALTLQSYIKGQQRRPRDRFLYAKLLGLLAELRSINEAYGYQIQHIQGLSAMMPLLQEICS
structure (smiles),measurement,setting,value
CCCCCCCCCCCCCCCC(=O)OC/C=C(\C)CCCC(C)CC(C)C(C)C (stereo not drawn),Potency,[1],inactive
same,Potency,[2],inactive
same,Potency,[3],inactive
same,Potency,[4],inactive
same,outcome,[5],inactive
same,Potency,[6],inactive
same,Potency,[7],inactive
same,outcome,[8],inactive
same,outcome,[9],inactive
same,Potency,[10],inactive
same,Potency,[11],1.9 nM (active)
same,outcome,[12],inactive
same,outcome,[13],inactive
same,Potency,[14],inactive
same,Potency,[15],inactive
same,Potency,[16],inactive
same,Potency,[17],inactive
same,Potency,[18],inactive
same,Potency,[19],inactive
same,Potency,[20],inactive
same,Potency,[21],inactive
same,Potency,[22],inactive
same,Potency,[23],inactive

# Reference: PubChem BioAssay (NCATS)
